# Cycloheximide cs – affects cycloheximide protein synthesis inhibition readout, counter-screen. cell reporter, cycloheximide protein synthesis inhibition counterscreen. max response, %. 12% of 300,000 active. AID 2314; in the data active means max response mostly above about 13%, no sharp cut-off; inactive means mostly below about 14%; further: read at 38.3 µM for the half of the compounds with a filed dose; 0% is about no effect
# SARS PLP yeast – inhibitors of SARS-CoV papain-like protease in yeast | S. cerevisiae expressing SARS-CoV PLpro, growth rescue | Potency, µM (top dose mostly 32.9 µM), without a hit: at the top dose activity, positive = growth rescue, actives largely listed as activators | 0.19% of 330,000 active | AID 485353; further: potency means the concentration at half of the fitted maximal effect; 0% is about no effect; nearly all actives have a fitted effect of over 55% in size
# TbPYK inhibitor – T. brucei pyruvate kinase inhibition | Q57TT1 | TbPYK enzyme, Kinase-Glo Plus ATP luminescence, 45 min | Potency, µM (series often up to 76.8 µM), inactives show at the highest dose activity, negative = inhibition, hits mostly inhibitors | 0.12% of 410,000 active | AID 624173; active means well fitted curve in the direction sought with a large enough effect; inconclusive means small, poorly fitted or top-dose-only effect, or another doubt; inactive means no such curve, though single readings can be large; an effect the other way counts as inactive or inconclusive; further: potency means the concentration at half of the fitted maximal effect; on the % scale 0 is the no-effect control and ±100 the full control effect; nearly all actives have a fitted effect of over 50% in size
#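 Assay buffer: 50 mM TEA pH 7.2, 100 mM KCl, 10 mM MgCl2, 0.05% BSA, 0.01% Tween-20. Pyruvate kinase from T. brucei plus substrate met compound, then ADP (130 uM final). Luminescence was read post 45 min RT.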
# LmPK inh – LmPK (Leishmania mexicana) enzyme inhibition; Q27686; 0.37% of 290,000 active; Potency, µM (doses to about 57.5 µM), for inactives: top-dose activity change, negative = inhibition, hits mostly inhibitors; purified LmPK, Kinase-Glo ATP luminescence, 1 h; active means well fitted curve in the direction sought with a large enough effect; inconclusive means small, poorly fitted or top-dose-only effect, or another doubt; inactive means no such curve, though single readings can be large; an effect the other way counts as inactive or inconclusive; further: potency means the concentration at half of the fitted maximal effect; on the % scale 0 is the no-effect control and ±100 the full control effect
# Target sequence (Q27686 whole entry, looked up): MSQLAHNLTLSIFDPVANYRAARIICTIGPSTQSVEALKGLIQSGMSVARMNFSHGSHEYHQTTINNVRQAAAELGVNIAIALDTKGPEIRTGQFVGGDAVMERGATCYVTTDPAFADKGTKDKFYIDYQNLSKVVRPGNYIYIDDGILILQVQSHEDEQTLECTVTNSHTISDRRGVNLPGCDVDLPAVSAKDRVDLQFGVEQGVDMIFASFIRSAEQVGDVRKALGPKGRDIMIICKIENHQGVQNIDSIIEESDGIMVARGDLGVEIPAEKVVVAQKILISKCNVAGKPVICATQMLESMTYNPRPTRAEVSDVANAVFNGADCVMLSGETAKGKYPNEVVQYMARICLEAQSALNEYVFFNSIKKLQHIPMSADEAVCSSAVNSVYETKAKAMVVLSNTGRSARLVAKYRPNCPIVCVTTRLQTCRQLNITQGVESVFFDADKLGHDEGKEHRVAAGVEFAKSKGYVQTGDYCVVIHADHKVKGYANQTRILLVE
#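 Pyruvate kinase activity monitored as ATP production (luciferase luminescence). Conditions: 0.1 nM enzyme, 0.5 mM PEP, 0.1 mM ADP, 1 h, RT; normalized against uninhibited and no-enzyme wells.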
# NS1 function inh – inhibitors of influenza NS1 protein function; 0.4% of 270,000 active; Potency, µM (top dose mostly 46.1 µM), for the others: top-dose activity, positive = more growth; further: potency means the concentration at half of the fitted maximal effect; actives are rising curves; nearly all actives have a fitted effect of over 50% in size
#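 A cell-based growth assay was used: compounds that relieve NS1-induced slow growth of budding yeast raise OD600. Assay medium was yeast nitrogen base with ammonium sulphate and -URA supplement, pH 6.0, with 2% galactose.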
# Shiga toxin inh – Shiga toxin inhibition. Vero cells, Shiga toxin protein synthesis inhibition reporter. inhibition, % at 38.7 µM. 9.2% of 290,000 active. AID 2315; in the data active means inhibition mostly above about 28%, no sharp cut-off; inactive means mostly below about 43%; further: 0% is about no effect
# * marks the source's active call; other numbers are inactive results; ? = inconclusive; . = not tested or not shown; + = active, no number. The entries come from a sample that favours hits as a whole. Unless noted, the call rests on the fitted dose curve.
SMILES,Cycloheximide cs,SARS PLP yeast,TbPYK inhibitor,LmPK inh,NS1 function inh,Shiga toxin inh
O=Cc1cccc(OC(=O)/C=C/c2ccco2)c1,52*,3%,1%,15%,-14%,80*
C=CCNc1nc(N)c(C(=C(C#N)C#N)c2ccc(Br)cc2)s1,-3,3%,-17%,6%,23%,-6
Cn1cccc1C(=O)N1CCC2(CC1)CN(c1ccccn1)C2,.,.,1%,.,.,.
Nc1ncccc1OCc1ccc(Br)cc1,71*,1%,2%,-16%,.,77*
Cc1cc(C)nc(SCC(=O)OCC(=O)Nc2nc3ccccc3s2)n1,22*,14%,6%,3%,-8%,14*
COc1cc(Nc2ccn3nc(-c4ccc(F)cc4)cc3n2)cc(OC)c1OC,.,.,-3%,.,.,.
Cc1ccc(NC(=O)CN2CCN(C(=O)C3CC3)CC2)c(F)c1,.,.,-6%,.,.,.
O=C(COc1ccc(Cl)cc1Cl)Nc1c(-c2cccs2)nc2ccccn12,13*,-8%,-5%,4%,-15%,30
Cc1cc(C(=O)O)ccc1-c1ccc(/C=C2\NC(=O)N(Cc3ccc(F)cc3)C2=O)o1,1,0%,-8%,4%,2%,-5
Cc1ccc(C)n1-c1ccc(-n2cnnn2)cc1,-4,0%,-23%,2%,-9%,-4
CC1CCN(C(=O)Cn2cnc3c(cnn3C(C)(C)C)c2=O)CC1,56*,1%,4%,9%,.,93*
O=[N+]([O-])c1ccc2nonc2c1Nc1ccccc1,23*,6%,-1%,-1%,-12%,43
NC(=O)C1(N2CCCCC2)CCN(Cc2ccc(Br)cc2)CC1,26*,0%,3%,-3%,1%,13
N#Cc1ccccc1NC(=O)C(=O)NCC(c1cccnc1)N1CCc2ccccc21 (configuration not stated),.,.,-10%,.,.,.
CCSc1nnc(NC(=O)c2ccc3ccccc3n2)s1,26*,-5%,-5%,-17%,-20%,120*
O=[N+]([O-])c1ccc(NC(=S)N2CCCC2)cc1,-1,5%,-4%,-1%,-10%,17
O=C(/C=C/c1cccc([N+](=O)[O-])c1)c1ccco1,-1,-25%,2%,-4%,-105%,12
Nc1ccc(-c2cc3ccccc3oc2=O)cc1,-6,-1%,-4%,5%,-9%,-14
N/C(=N\OC(=O)c1ccccc1)c1cccnc1,47*,0%,-8%,?,-4%,66*
C/C(=N\Nc1ncc(Br)cn1)c1cccc([N+](=O)[O-])c1,26*,-9%,1%,1%,-33%,90
Cc1ccc(Cc2c(C)nc3nc(SCC(=O)NC(C)c4ccccc4)nn3c2C)cc1 (configuration not stated),.,.,7%,.,.,.
Cc1nc2ccccn2c1C(=O)N/N=C/c1ccccc1,20*,0%,6%,7%,0%,48
CCN(CC)c1cc(Oc2ccccc2)ncn1,19*,-5%,0%,-5%,-3%,73*
O=C(NC(=S)N1CCc2ccccc21)c1ccccc1,1,0%,-21%,-6%,-37%,-13
CCN1C(=O)[C@H]2[C@@H](c3ccc(-c4ccccc4)cc3)N[C@@](CC(C)C)(C(=O)OC)[C@H]2C1=O,.,2%,-11%,.,.,.
SMILES,Cycloheximide cs,SARS PLP yeast,TbPYK inhibitor,LmPK inh,NS1 function inh,Shiga toxin inh
CCOC(=O)C1=CCN(S(=O)(=O)c2ccccc2F)C1c1ccc(F)cc1 (configuration not stated),.,.,-13%,.,.,.
CC1(c2nnnn2Cc2ccccc2)CCC(=O)N1CCCn1ccnc1 (configuration not stated),.,.,-12%,.,.,.
Cc1ccc(C(=O)CSc2nnc(-c3ccccc3N)n2C)cc1,65*,4%,0%,0%,-2%,94*
C/C(CC(=O)Nc1ccccc1Br)=N\NC(=O)C(=O)N1CCCC1,8,-14%,2%,-2%,-17%,-4
Cc1nn(-c2ccccc2)c2nc(N)c(C#N)c(-c3ccc(C(C)(C)C)cc3)c12,-1,0%,-3%,7%,1%,12
CN1CCN(C(=S)Nc2ccc([N+](=O)[O-])cc2)CC1,6,-1%,1%,1%,4%,1
CCC(=O)c1ccc(N2CCC(C)CC2)c(F)c1,30*,4%,4%,-2%,1%,36*
N#C/C(=C\c1ccc(N2CCCC2)c([N+](=O)[O-])c1)c1nc2ccccc2[nH]1,50*,-5%,.,-1%,28%,112*
COc1ccc(-c2cc(=O)oc3c4c(ccc23)OCN(Cc2ccccc2)C4)cc1,.,.,1%,.,.,.
COc1ccc(-c2nc(N3CCN(S(=O)(=O)c4ccc(C)cc4)CC3)c3ccccc3n2)cc1,27*,.,.,.,.,73
COc1ccccc1CNc1nc(C)c(C(C)=O)s1,43*,1%,-6%,-6%,13%,61*
Cc1ccc(NS(=O)(=O)c2cc([N+](=O)[O-])ccc2NNC(=S)Nc2cc(C)ccc2C)c(C)c1,5,6%,-15%,-18%,13µM*,-13
COc1ccc2c(CCNC(N)=S)c[nH]c2c1,10,-2%,1%,2%,?,3
COCCN1C(=O)CCC1(C)c1nnnn1-c1ccc2c(c1)OCCO2 (configuration not stated),.,.,2%,.,.,.
COc1ccccc1C(C)NC(=O)c1cc(=O)[nH]c2ccccc12 (configuration not stated),7,7%,-7%,0%,-8%,11
N#CC(C#N)=NNc1ccc(OC(F)(F)F)cc1,44*,.,.,.,.,60*
N#C/C(=C\c1ccc([N+](=O)[O-])cc1)c1nc(C2CC2)cs1,21*,-4%,0%,0%,12%,15
O=C(CSc1nnc(NC(=O)C2CC2)s1)Nc1ccc2c(c1)OCCO2,-3,1%,0%,12%,2%,-4
CC1(C)CN(c2ccc(N3CC(C)(C)C3=O)cc2)C1=O,39*,-2%,-8%,-2%,.,69*
COc1ccccc1Nc1nc(-c2sc(NC(=O)c3ccccc3)nc2C)cs1,9,4%,-18%,-10%,12%,26
Cc1oc2ccc(OS(C)(=O)=O)cc2c1C(=O)OC(C)C,12,-12%,-3%,-1%,.,32
Cc1cc(Cl)ccc1N(CC(=O)NCCSCc1ccco1)S(C)(=O)=O,9,1%,-8%,10%,0%,20
CCOc1cc(/C=N/O)ccc1OCc1ccc([N+](=O)[O-])cc1,9,-2%,-14%,0%,4%,37*
Clc1cccc(Nc2nc(-c3cccnc3)cs2)c1,40*,-7%,-3%,0%,-53%,91*
O=C(Nc1ccccc1)Nc1ccc2ccccc2c1,52*,-1%,-2%,-2%,-8%,81*
CCOC(=O)c1cnc2ccc(OCC)cc2c1N1CCN(c2cccc(Cl)c2)CC1,.,.,10%,.,.,.
COc1cccc(C(C)(O)c2nc(-c3ccc4c(c3)OCO4)cs2)c1 (configuration not stated),.,.,4%,.,.,.
COC(=O)c1ccc(COC(=O)c2nn(C)c(=O)c3ccccc23)cc1,23*,0%,8%,1%,-5%,57
CN(C(=O)COC(=O)COc1ccc(Cl)cc1)C1CCCCC1,-4,1%,4%,1%,-18%,-11
CC(=O)Nc1ccc(-c2cc3ccccc3o2)cc1,43*,-5%,-1%,1%,-16%,105*

# From PubChem BioAssay
